Laboratory results taken from the supplement of paper PMC10127200.
Where “and” joins values, the source holds several entries; their conditions need not be identical. Equal values may be shown once. Where a name gives a salt, the structure may show the parent alone.

Key:
Experiment in all cases: Euclidean distance of Cell Painting phenotypic profile (signed KS, 77 features) to DMSO centroid (dimensionless distance); 5 or 10 uM (library dependent); higher = stronger phenotypic change vs DMSO (phenoactivity)
Conditions in all cases: 48 h
[1] = test system: 786-O
Outline: (§1)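 At 10 or 5 uM, as set by the library, and 0.1% DMSO final, compounds were applied for 48 h to five cancer lines and one healthy fibroblast line. Stained cells were imaged confocally at 20X in 9 fields per well, and Harmony extracted 77 features scored as signed Kolmogorov-Smirnov statistics against vehicle wells on the same plate. Profiles underwent plate-position correction, correlation weighting and replicate averaging at the top dose. Phenoactivity is the Euclidean distance from each such profile to the median vehicle profile.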

[2] = test system: A549
Outline: as §1

[3] = test system: DU145
Outline: as §1

[4] = test system: FB
Outline: as §1

[5] = test system: HEPG2
Outline: as §1

[6] = test system: OVCAR4
Outline: as §1

Structure (SMILES)	Euclidean distance [1]	Euclidean distance [2]	Euclidean distance [3]	Euclidean distance [4]	Euclidean distance [5]	Euclidean distance [6]
CC(C)NC[C@@H](O)COc1ccc(CC(N)=O)cc1 [(R)-(+)-Atenolol HCl]	0.631	0.523	0.486	0.716	0.626	0.511
CCN(CC)CCNC(=O)c1cc(Cl)c(N)cc1OC [Metoclopramide HCl]	0.662	0.513	0.62	0.54	0.614	0.647
C/C=C\c1ccc(O)c(OC)c1 [Isoeugenol]	0.776	0.444	1.07	0.672	0.417	0.903
CN(C)CCOC(c1ccc(Cl)cc1)c1ccccn1 (stereo not drawn) [CarbinoxaMine Maleate]	1.32	0.778	1.98	1.44	0.691	0.935
CNC(=O)c1cc(Oc2ccc(NC(=O)Nc3ccc(Cl)c(C(F)(F)F)c3)c(F)c2)ccn1 [Regorafenib (BAY 73-4506)]	1.82	2.6	1.66	1.6	1.42	1.63
Cc1[nH]c2ccccc2c1CCNCc1ccc(/C=C/C(=O)NO)cc1 [Panobinostat]	3.44	4.4	4.84	3.48	4.4	3.58
Clc1ccc2c(c1)C(N1CCNCC1)=Nc1ccccc1O2 [Amoxapine]	1.43	1.02	1.12	1.06	0.744	1.09
OC[C@@H](O)[C@@H](O)[C@H](O)[C@@H](O)CO [Sorbitol]	1.36	0.586	0.79	0.737	0.791	1.21
N=C(N)NS(=O)(=O)c1ccc(N)cc1 [Sulfaguanidine]	1.11	0.776	1.03	0.936	0.524	1.55
CCC(=O)NS(=O)(=O)c1ccc(-c2c(-c3ccccc3)noc2C)cc1 [Parecoxib Sodium]	0.662	0.521	0.541	0.844	0.676	0.905
O=c1c(-c2ccc(O)cc2)coc2cc(O)cc(O)c12 [Genistein]	1.75	1.52	1.14	1.28	0.498	1.13
C[C@H]1O[C@@H](n2cc(F)c(=O)[nH]c2=O)[C@H](O)[C@@H]1O [Doxifluridine]	0.747	1.07	0.886	0.864	2.72	1.03
CCN(CCCCOC(=O)c1ccc(OC)c(OC)c1)C(C)Cc1ccc(OC)cc1 (stereo not drawn) [Mebeverine Hydrochloride]	0.875	1.21	1.06	1.29	0.855	1.91
CC1(C)OCCn2c1nc1c(N3CCOCC3)nc(-c3cnc(N)nc3)nc12	2.79	2.94	2.05	4.44	2.32	2.93
C[C@@H]1CCN(C(=O)CC#N)C[C@@H]1N(C)c1ncnc2[nH]ccc12	0.925 and 0.548	0.553 and 0.511	1.04 and 0.639	0.618 and 0.551	0.886 and 0.785	0.908 and 0.677
COc1cc2/c(=N/c3ccc(Br)cc3F)nc[nH]c2cc1OCC1CCN(C)CC1 [Vandetanib (ZD6474)]	1.3	2.59	2.38	2.66	1.7	2.94
CC(C)Oc1ccc(-c2nc(-c3cccc4c3CC[C@@H]4NCCO)no2)cc1C#N [Ozanimod (RPC1063)]	1.97	1.08	0.79	1.6	1.46	1.68
O=C(O)CCCCCCCC(=O)O [Azelaic acid]	0.8	1.26	0.798	0.728	0.834	0.801
COCCOC(=O)C1=C(C)NC(C)=C(C(=O)OC(C)C)C1c1cccc([N+](=O)[O-])c1 (stereo not drawn) [Nimodipine]	1.59	1.37	1.08	1.08	1.96	1.09
CC(C)N(C[C@H]1O[C@@H](n2cnc3c(N)ncnc32)[C@H](O)[C@@H]1O)[C@H]1C[C@@H](CCc2nc3cc(C(C)(C)C)ccc3[nH]2)C1	0.867	0.931	1.3	1.28	0.884	0.955
O=C(O)CCCc1ccccc1 [Sodium Phenylbutyrate]	0.697	0.666	1.02	0.829	0.249	1.01
C#C[C@]1(O)CC[C@H]2[C@@H]3CCC4=CC(=O)CC[C@@H]4[C@H]3CC[C@@]21CC [Levonorgestrel]	1.01	0.81	0.624	0.673	0.994	0.816
OC(CCN1CCCCC1)(c1ccccc1)C1CC2C=CC1C2 (stereo not drawn) [Biperiden HCl]	0.618	0.662	0.98	1.08	1.01	0.843
OC[C@@H](O)[C@@H](O)[C@H](O)[C@H](O)CO [D-Mannitol]	1.14	0.536	0.826	0.744	0.415	0.791

Structure (SMILES)	Euclidean distance [1]	Euclidean distance [2]	Euclidean distance [3]	Euclidean distance [4]	Euclidean distance [5]	Euclidean distance [6]
CN(C)C(=O)c1cc2cnc(Nc3ccc(N4CCNCC4)cn3)nc2n1C1CCCC1	2.35	1.67	1.46	3.9	1.9	1.81
CC(=O)Nc1cccc2c1c(Sc1ccc(Cl)cc1)c(C)n2CC(=O)O	0.872	0.72	1.15	0.772	0.51	0.868
CCOC(=O)c1ccc(N2NC(=O)C(=Cc3ccc([N+](=O)[O-])o3)C2=O)cc1	1.51	1.47	1.17	0.999	0.851	1.17
Oc1ccc([C@H]2COc3cc(O)ccc3C2)cc1 [Equol]	1.09	1.52	1.04	1.35	0.768	1.72
COC(=O)N/N=C/c1c[n+]([O-])c2ccccc2[n+]1[O-] [Carbadox]	0.912	0.99	0.837	1.23	1.04	1.46
CCCC(CCC)C(=O)O [Valproic acid sodium salt (Sodium valproate)]	0.85	0.706	0.534	0.529	0.677	0.959
CCCCOc1cc(C(=O)NCCN(CC)CC)c2ccccc2n1 [Cinchocaine]	0.885	1.28	0.93	1.03	1.47	1.21
COc1ccc([C@]2(C#N)CC[C@@H](C(=O)O)CC2)cc1OC1CCCC1 [Cilomilast]	1.31	0.842	1.35	1.14	1.3	1.53
C[C@@H]1C[C@H]2[C@@H]3CCC4=CC(=O)C=C[C@]4(C)[C@@]3(F)[C@@H](O)C[C@]2(C)[C@@]1(O)C(=O)COP(=O)(O)O [Dexamethasone Sodium Phosphate]	1.79	2.25	2.22	1.44	0.744	2.38
CC1(C)S[C@@H]2[C@H](NC(=O)COc3ccccc3)C(=O)N2[C@H]1C(=O)O [Penicillin V potassium salt]	1.25	1.22	1.35	0.767	0.481	1.67
O=C1[C@H]2CCCC[C@H]2C(=O)N1CCCCN1CCN(c2nsc3ccccc23)CC1 [Perospirone hydrochloride]	2.05	1.44	1.08	1.59	1.05	1.36
CCOc1cc(N)c(Cl)cc1C(=O)NCC1CN(Cc2ccc(F)cc2)CCO1 (stereo not drawn) [Mosapride]	1.2	0.542	0.858	1.33	0.651	1.09
O=C(COc1ccc(Cl)cc1)N1CCN(Cc2ccc3c(c2)OCO3)CC1 [Fipexide hydrochloride]	1.78	1.13	1.39	1.08	0.573	1.32
NC(=O)c1ccc(-c2nc(-c3ccccn3)c(-c3ccc4c(c3)OCO4)[nH]2)cc1	1.59	2.49	1.48	1.91	2.52	2.61
C[N+](C)(C)CCOC(N)=O [Carbachol]	1.07	1.19	0.687	1.16	0.696	1.56
O=C(CCc1ccc(O)cc1)c1c(O)cc(O)cc1O [Phloretin]	0.62	0.656	1.06	1.13	1.23	0.792
CO[C@H]1/C=C/O[C@@]2(C)Oc3c(C)c(O)c4c(O)c(c(/C=N/N5CCN(C6CCCC6)CC5)c(O)c4c3C2=O)NC(=O)/C(C)=C\C=C\[C@H](C)[C@H](O)[C@@H](C)[C@@H](O)[C@@H](C)[C@H](OC(C)=O)[C@@H]1C [Rifapentine]	1.24	0.894	1.76	1.72	2.12	1.56
O=C(/C=C\n1cnc(-c2cc(C(F)(F)F)cc(C(F)(F)F)c2)n1)N1CC(F)(F)C1	3.83	3.69	3.2	2.48	3.62	4
CC[C@@H]1/C=C(\C)C[C@H](C)C[C@H](OC)[C@H]2O[C@@](O)(C(=O)C(=O)N3CCCC[C@H]3C(=O)O[C@H](/C(C)=C/[C@@H]3CC[C@H](Cl)[C@H](OC)C3)[C@H](C)[C@@H](O)CC1=O)[C@H](C)C[C@@H]2OC [Pimecrolimus]	1.47	1.85	2.17	2.13	0.886	1.29
CC(=O)[C@H]1CC[C@H]2[C@@H]3CC=C4C[C@@H](O)CC[C@]4(C)[C@H]3CC[C@]12C [Pregnenolone]	1.29	1.07	0.872	1.07	0.703	1.03
CC12CC3CC(C)(C1)CC(N)(C3)C2 [Memantine HCl]	1.1	0.654	1.66	1.03	1.95	1.51
CS(=O)(=O)c1ccc(C2=C(c3ccccc3)C(=O)OC2)cc1 [Rofecoxib]	1.05	0.859	0.686	0.821	0.51	1.24
O=C(Nc1ccccc1Br)N[C@@H]1CCN(c2ccc(C(F)(F)F)cn2)C1	0.896	0.999	0.688	0.9	0.544	1.21
Cc1cc(-c2ccc(/N=N/c3ccc4c(S(=O)(=O)O)cc(S(=O)(=O)O)c(N)c4c3O)c(C)c2)ccc1/N=N/c1ccc2c(S(=O)(=O)O)cc(S(=O)(=O)O)c(N)c2c1O [Evans Blue]	0.929	0.808	0.955	1.65	0.481	1.37
